Among all 310,000 compounds or so, about 1,900 (0.61%) were called active.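 The calls were made as follows: active = plate-corrected calcium response at least 3 library SD above typical, normal starting fluorescence, not activating the receptor alone; inactive = the rest.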 Only a selection was taken, and actives are over-represented in it overall.
Target: Mas-related G-protein coupled receptor member X1 (Homo sapiens) (UniProt Q96LB2)
Experiment: positive allosteric modulators of MrgX1, primary screen, HEK293 cells, Fluo-4 calcium flux (AID 588675);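 also: compound read alongside a low EC10 to EC30 dose of BAM8-22 agonist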;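 as to B-score: peak minus trough fluorescence over baseline measured at the second addition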
Settings: MrgX1-HEK293, Fluo-4 calcium flux, FDSS, at 10 µM; stronger effect = higher value

Mas-related G-protein coupled receptor member X1 (Homo sapiens), sequence (Q96LB2 whole entry, looked up): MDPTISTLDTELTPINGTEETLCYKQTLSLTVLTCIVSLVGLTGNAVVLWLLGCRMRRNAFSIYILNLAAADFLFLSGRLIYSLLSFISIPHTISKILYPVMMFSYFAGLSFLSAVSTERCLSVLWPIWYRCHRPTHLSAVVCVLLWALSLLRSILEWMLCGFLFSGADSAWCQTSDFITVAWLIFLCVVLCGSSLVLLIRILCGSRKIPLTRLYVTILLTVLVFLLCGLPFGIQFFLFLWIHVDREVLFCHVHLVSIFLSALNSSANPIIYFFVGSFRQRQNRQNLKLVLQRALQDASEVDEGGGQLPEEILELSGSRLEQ

SMILES	B-score
Cc1cccc(C)c1NC(=S)N(Cc1cccnc1)Cc1ccccc1Cl	10.5 (active)
C=C(C)c1cccc(C(C)(C)NC(=O)NCCN(CC)CC)c1	inactive
COCCn1c(CN2CCC(Cc3ccccc3)CC2)nc2c1c(=O)n(C)c(=O)n2C	inactive
COc1ccccc1C(CNC(=O)c1cccc(NS(=O)(=O)c2ccc(Br)cc2)c1)N(C)C (stereo not drawn)	inactive
Cc1cccc(NC(=O)CCN2CC(C)CC(C)C2)c1 (stereo not drawn)	inactive
CC(N=Cc1nc(-c2ccccc2)oc1O)c1ccccc1 (stereo not drawn)	inactive
COC(=O)[C@]1(S(=O)(=O)c2ccccc2)C[C@@H]2ON=C(c3ccc(OC)cc3)[C@@H]2C1	inactive
CCOCc1nnc(NC(=O)CCC2CCCCC2)s1	7.99 (active)
COc1cc(C(F)(F)F)nc2c(Br)c(C(C)(C)C)nn12	10.1 (active)
COC(=O)C1=C(C)N(C)C(=S)NC1c1cc(OC)ccc1OC (stereo not drawn)	inactive
O=C(c1cccc(S(=O)(=O)Nc2ccccc2Cl)c1)N1CCN(C(=O)c2ccco2)CC1	10.7 (active)
O=C(Oc1ccc(F)cc1)N1CCOCC1	inactive
O=[N+]([O-])c1ccc2oc(-c3cccc(O)c3)nc2c1	inactive
Cc1ccc2c(C)c(C(=O)N(C)Cc3ccncn3)oc2c1C	inactive
Cc1ccc(CN(Cc2cccnc2)C(=S)Nc2cccc(Cl)c2C)cc1	inactive
Cc1ccc2c(c1)c1ncnc(N3CCc4ccccc4C3)c1n2C	8.06 (active)
CN(C)c1ccc(Nc2c3c4c(cccc4n(C)c2=O)C(=O)c2ccccc2-3)cc1	inactive
COc1ccc(-c2ccc(Nc3ccc(S(=O)(=O)N4CCCC4)cc3)nn2)cc1OC	inactive
Nc1cc(OC(=O)c2ccccc2Br)nn1S(=O)(=O)c1ccccc1	7.83 (active)
CS(=O)(=O)Nc1ccc(C(=O)N2CCCC2)cc1	inactive
COc1ccccc1NC(=O)N1CCCC1C(=O)NCc1cccs1 (stereo not drawn)	inactive
COc1cc(C)c(C)cc1S(=O)(=O)N1CCCc2ccccc21	7.48 (active)
CCOc1ccc(OCC)c(NC(=O)CSc2nnc(Cn3cnc4ccccc43)n2C)c1	inactive
Clc1ncn(CCOc2ccccc2)c1Cl	inactive
CN1C(=O)CC(c2ccccc2)C1=O (stereo not drawn)	inactive
Cc1ccc(OC(=O)c2cc3ccccc3o2)cc1	6.5 (active)

SMILES	B-score
COc1ccc(Nc2nnc(C)c3ccccc23)cc1	22.5 (active)
COc1ccc(Cc2nnc(SCC(=O)Nc3ccc(C)c(C)c3)o2)cc1OC	inactive
O=C1c2ccccc2C(=O)C1c1ccccc1F	inactive
CCCCOc1ccc(N(CC(=O)NC(C)C)C(=O)CCC(=O)Nc2ccccn2)cc1	inactive
COc1ccc(-c2cc(C(=O)Nc3ccccc3O)c3ccccc3n2)cc1	inactive
CN1/C(=C\C(=O)c2oc3ccccc3c2N)C(C)(C)c2ccccc21	inactive
COC(=O)C1=C(C)NC2=C(C(=O)c3ccccc32)C1c1ccc(-c2ccc(C(=O)O)cc2)o1 (stereo not drawn)	16.1 (active)
CN(CC(=O)Nc1cccc(F)c1)C(=O)C1CC(=O)N(CCc2ccccc2)C1 (stereo not drawn)	inactive
CC1CCN(S(=O)(=O)c2ccc3[nH]c(=O)ccc3c2)CC1	inactive
CCOC(=O)N1CCN(C(=O)CSc2nc(C)nc3c2c(=O)n(C)c(=O)n3C)CC1	inactive
Cc1occc(=O)c1OCc1ccc(F)cc1	inactive
O=C(Oc1ccc(C(=S)N2CCOCC2)cc1)c1ccc(F)cc1	12.3 (active)
COc1ccc(CCNC(=S)NC(=O)/C=C/c2ccc(C)cc2)cc1OC	inactive
Cc1ccc(N(C(=O)C(F)(F)F)C(C(=O)NC2CCCCC2)c2ccncc2)cc1C (stereo not drawn)	inactive
CC(C(=O)N=Nc1c(O)n(C)c2ccc(Br)cc12)n1cnc2ccccc2c1=O (stereo not drawn)	inactive
Cc1ccc(S(=O)(=O)NC(=O)COc2ccccc2C)cc1	inactive
Cc1ccccc1-c1n[nH]c(=S)n1C	inactive
CC(=O)Nc1ccc(S(=O)(=O)N2CCN(C(=O)c3ccccc3F)CC2)cc1	inactive
CC(=O)Nc1cccc(OCC(=O)/C=C2\N(C)c3ccccc3C2(C)C)c1	6.96 (active)
CCn1nccc1C(=O)Nc1ccc(S(=O)(=O)NC23CC4CC(CC(C4)C2)C3)cc1	inactive
O=C(Nc1ccccc1N1CCOCC1)c1csc2c1CCCC2	12 (active)
O=C(ON=C1CCN(S(=O)(=O)c2ccccc2)CC1)c1ccc(Cl)cc1	inactive
COC(=O)Cc1[nH]n(-c2nc3ccccc3s2)c(=O)c1C(C)=Nc1ccc(OC)cc1	inactive
Cc1ccc(NS(=O)(=O)c2cn(C)c(=O)n(C)c2=O)c(C)c1	inactive
COc1ccc(NC(=O)C2C3C=CC(C3)C2C(=O)NCc2ccccn2)c(OC)c1 (stereo not drawn)	inactive
CCN(CC)C(=O)CC1(c2ccccc2OC)CCOC(C(C)C)C1 (stereo not drawn)	inactive

SMILES	B-score
CC(=O)N1c2ccc(S(=O)(=O)N3CCCC(C(=O)Nc4cccc(F)c4)C3)cc2CC1C (stereo not drawn)	inactive
Cn1c(=O)[nH]c(=O)c2c1nc(CN1CCN(c3ccccc3F)CC1)n2CCc1ccccc1	inactive
CCC1(CC)Cc2ccccc2-c2nc3ccccc3c(=O)n21	inactive
Cc1nnc(SCC(=O)NC(=O)NC2CCCC2)n1N	inactive
COCCNC(=O)c1ccc2nc(Cc3ccc(OC)c(OC)c3)oc2c1	inactive
COc1ccc(Cl)cc1NC(=O)CCS(=O)(=O)c1ccc(Br)cc1	inactive
CC(C)(C)NC(=O)CSc1nnc(NC(=O)CCc2ccccc2)s1	inactive
CCOC(=O)c1cn(Cc2cccc(C)c2)nn1	inactive
CCN1CCCC1CNC(=O)c1cc2cc(OC)c(OC)cc2[nH]1 (stereo not drawn)	inactive
Cc1ccc(NS(=O)(=O)c2ccc3c(c2)oc(=O)n3C)c(C)c1	inactive
CCC(C)Sc1nc(C)nc2c1c(=O)n(C)c(=O)n2C (stereo not drawn)	17.1 (active)
COc1cc(/C=C(\C#N)c2nc3c(s2)CC(C)CC3)ccc1O (stereo not drawn)	15.1 (active)
CC(OC(=O)CNS(=O)(=O)/C=C/c1ccccc1)C(=O)Nc1ccc(S(=O)(=O)N2CCCC2)cc1 (stereo not drawn)	inactive
CN(c1ccccc1)S(=O)(=O)c1ccc(NC(=O)COc2ccccc2)cc1	inactive
COc1ccc(C(=O)NCc2nnc(SCC(=O)Nc3cccc(OC)c3)o2)cc1	inactive
Cc1ccc(S(=O)(=O)N(C)c2ccc(OCC(=O)OCC(=O)N(CC#N)c3ccccc3)cc2)cc1	inactive
CCCCN1C(N)=NC[C@@H]1CC1CCCCC1	inactive
Cc1c(C(=O)N2CCCc3ccccc32)sc2nc(-c3ccccc3)cn12	10.8 (active)
Cc1nn(-c2ccc([N+](=O)[O-])cc2)c(N)c1-c1ccccc1	inactive
CCCCn1c(N)c(N(CCOC)C(=O)COc2c(C)cccc2C)c(=O)[nH]c1=O	inactive
Cc1cc(S(=O)(=O)NC2CCCC2)ccc1-n1cnnn1	inactive
Cc1cccc(C)c1NC(=O)N1CC=C(n2c(=O)[nH]c3ccccc32)CC1	inactive
CCOc1cc(C(=O)Nc2ccc(S(=O)(=O)Nc3cnc4ccccc4n3)cc2)cc(OCC)c1OCC	inactive
Cc1ccc2c(c1)c1ncn(Cc3ccc(F)cc3)c(=O)c1n2C	inactive
Cc1oc(-c2ccccc2F)nc1CS(=O)CC(=O)NCCN1CCCCC1C (stereo not drawn)	inactive
CC1(C(=O)N/N=C/c2cc3c(cc2Br)OCO3)CC1(Br)Br (stereo not drawn)	8.54 (active)

SMILES	B-score
CN1C(C)(C)CC(NC(=O)CCC(=O)NC2CC(C)(C)N(C)C(C)(C)C2)CC1(C)C	inactive
CCc1cc2c(=O)c(-c3nc4ccccc4n3C)c(CCCC(=O)O)oc2cc1OC(=O)C(C)(C)C	inactive
CCCC1OC23CCCCC2C(C#N)(C#N)C1(C#N)C(=N)O3 (stereo not drawn)	inactive
Cc1cc(C)c(NC(=O)CN2C(=O)NC(Cc3ccccc3)C2=O)c(C)c1 (stereo not drawn)	inactive
COc1ccc(-c2cc(C(F)(F)F)nc(S(C)(=O)=O)n2)cc1OC	8.21 (active)
CN(C(=O)CCNC(=O)Cn1ccc2ccccc2c1=O)c1ccc(Br)cc1	inactive
O=C(Cc1ccc(S(=O)(=O)N2CCCC2)s1)NC1CCCCCC1	inactive
Cc1ccc(C2Nc3cccc4cccc(c34)N2)cc1	inactive
CC(=O)Nc1ccc(Nc2c([N+](=O)[O-])cc(S(C)(=O)=O)cc2[N+](=O)[O-])cc1	inactive
CN(C)CCCO/N=C(\c1ccccc1)c1ccncc1	inactive
CC(=O)N/N=C/c1cc2c(cc1[N+](=O)[O-])OCO2	inactive
O=C(Oc1ccc(Br)cc1C(=S)N1CCOCC1)c1cccc([N+](=O)[O-])c1	inactive
O=C(Nc1ccc(F)cc1)N1CCN(c2ccc(F)cc2)CC1	inactive
COc1cc2c(cc1OC)C(c1ccccc1Br)NC(=O)C2 (stereo not drawn)	inactive
O=C(c1cccc(-n2cccc2)c1)N1CCN(S(=O)(=O)c2ccc(F)cc2)CC1	inactive
Cc1csc(=Nc2ccccc2)n1CCO	inactive
Cc1cc(C)c(S(=O)(=O)N2CCOCC2)cc1C	inactive
CCC1=C(OC(=O)N(CC)CC)N2C(=O)OC(=NCC3CC3)[C@]2(C)[C@H]2C1=CC[C@H]1C(=O)N(CC(=O)OC)C(=O)[C@H]12	inactive
O=C(O)C1=CCCN(CCON=C(c2ccccc2)c2ccccc2)C1	inactive
CC(Oc1ccc2ccccc2c1)C(=O)NNC(=S)NC(=O)c1ccco1 (stereo not drawn)	inactive
Clc1ccc(Cn2ncc3c(NCc4cccnc4)ncnc32)cc1	inactive
CN1CCN(C(=O)c2ccccc2NC(=O)COc2ccccc2Cl)CC1	inactive
CCn1cc(C(=O)NCC(=O)NC(C)(C)CO)c(=O)c2cc3c(cc21)OCO3	inactive
Cc1nn(C(=O)c2ccoc2C)c(N)c1-c1ccccc1	15.4 (active)
Cc1ccc(-n2[nH]c(C)c(/C=N/N3C(=O)c4cccc5cccc(c45)C3=O)c2=O)cc1	inactive

Source: PubChem BioAssay AID588675 (Johns Hopkins Ion Channel Center, 2011)
